Consider 15 compounds from PubChem BioAssay.

In assay [1] the test system is TRPC4 beta (transient receptor potential cation channel C4), mouse. The assay is described as follows: TRPC4 cation channel opening, retest – cell-based, Fluo4 calcium, HEK293 TRPC4beta/mu-opioid, duplicates, 10 µM, confirmation (AID 2426;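 active = fluorescence ratio normalized to control raised more than 50% in primary screen plus both repeat runs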;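 as to activation: percent rise of integrated ratio over buffer wells lacking compound which define 0%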). Particulars: Fluo4 calcium fluorescence, at 10 µM; active compounds read high.
The test system of assay [2] is transient receptor potential cation channel C4 beta (TRPC4), mouse. The assay is described as follows: TRPC4 cation channel opening, second retest – cell-based, second round, Fluo4, HEK293 TRPC4beta/mu-opioid, 1 µM, confirmation (AID 2461;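 active = primary screen active and over 50% activation in each of two duplicate runs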;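 as to activation: 0% = wells without test compound as baseline of integrated fluorescence ratio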). Particulars: Fluo4 calcium fluorescence, at 1 µM; active compounds read high.
Assay [3] concerns TRPC4 (transient receptor potential cation channel C4 beta), mouse. The assay is described as follows: potentiation of DAMGO EC20 TRPC4 response – cell-based, second round, Fluo-4, HEK293 TRPC4beta/mu-opioid, 1 µM, confirmation (AID 2554;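 active = primary screen hit whose fluorescence ratio, in both repeats, exceeds the weak agonist control mean by 3 SD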). To be noted: DAMGO EC20, Fluo-4 calcium flux, at 1 µM; active compounds read high.
The test system of assay [4] is TRPC4 beta (transient receptor potential cation channel C4), mouse. The assay is described as follows: potentiation of DAMGO EC20 TRPC4 response – cell-based, Fluo-4, HEK293 TRPC4beta/mu-opioid, confirmation (AID 2555;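 active = primary screen hit whose calcium fluorescence ratio, in both repeats, exceeds the weak agonist control mean by 3 SD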). Particulars: DAMGO EC20, Fluo-4 calcium flux, at 10 µM; active compounds read high. On the technique in general: Calcium assays in cells follow changes in intracellular calcium, usually with a dye or a luminescent sensor.

Assay [5] addresses Short transient receptor potential channel 4 (Mus musculus) (UniProt Q9QUQ5). The assay is described as follows: blockers of DAMGO-evoked TRPC4 calcium flux – cell-based, Fluo4, HEK293 TRPC4beta/mu-opioid, confirmation (AID 2636;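 active = calcium signal cut by more than 3 SD below the full-agonist control yet still positive, in both repeats and the earlier primary screen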). Particulars: at 10 µM; active compounds read high.
Assay [6] has the same target. The assay is described as follows: blockers of DAMGO-evoked TRPC4 calcium flux – cell-based, second round, Fluo4, HEK293 TRPC4beta/mu-opioid, 1 µM, confirmation (AID 2637;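 active = calcium signal ratio cut to more than 3 SD under the fully stimulated control mean yet still positive, in both repeats and the primary screen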). Particulars: at 1 µM; active compounds read high.
The target is the same in assay [7]. The assay is described as follows: potentiation of DAMGO-evoked TRPC4 calcium signal – cell-based, HEK293 TRPC4/mu-opioid, Fluo-4 calcium, EC20 DAMGO, dose response (AID 434941;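 active = earlier screen potentiator hit that boosts the TRPC4 ion channel at some dose, with a dose response; inactive = no potentiation, no dose response, or not a prior hit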;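 also: calcium entry triggered by an EC20 dose of DAMGO at the co-expressed mu-opioid receptor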).
Assay [8] has the same target. The assay is described as follows: block of DAMGO-driven TRPC4 calcium entry – cell-based, HEK293 TRPC4/mu-opioid, Fluo-4 calcium, dose response (AID 434942;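 active = primary screen inhibitor hit that blocks the TRPC4 channel at some tested dose, yielding a dose curve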).
Assay [9] addresses Short transient receptor potential channel 6 (Mus musculus) (UniProt Q61143). The experiment in a line: TRPC6 blockade by TRPC4 inhibitor hits – cell-based, HEK293, membrane potential dye, duplicate, selectivity assay for TRPC4 inhibitor project, confirmation (AID 434948;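 active = active in primary screen and both duplicates, each dropping signal beyond three positive-control SD with fluorescence still positive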). To be noted: HEK293 TRPC6, membrane potential dye fluorescence, at 10 µM, stimulated with maximal-effect acetylcholine; active compounds read high.

For assay [10] the target is unchanged. The assay is described as follows: TRPC6 opening by TRPC4 activator hits – cell-based, HEK293, membrane potential dye, duplicate, selectivity assay for TRPC4 activator project, confirmation (AID 434950;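 active = membrane potential signal rise above negative control mean plus 3 SD in both duplicates, also active in the earlier TRPC4 screen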;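 as to activation: 0% = buffer only wells and 100% = acetylcholine maximal-effect wells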). Particulars: HEK293 TRPC6, membrane potential fluorescence, at 10 µM; activation: active compounds read high; outcome: activation.
Assay [11] has the same target. The experiment in a line: positive modulators of mouse TRPC6 channel – HEK293 cells, membrane potential dye, duplicate, selectivity assay for TRPC4 potentiator project, confirmation (AID 434952;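 active = compound raising the membrane signal above positive-control mean plus 3 SD in both repeats, and a primary screen hit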). To be noted: HEK293 TRPC6, membrane potential dye fluorescence, at 10 µM, maximal acetylcholine added after compound; active compounds read high.
Assay [12] addresses Short transient receptor potential channel 4 (Mus musculus) (UniProt Q9QUQ5). The assay is described as follows: calcium flux activators in TRPC4/5HT1a cells, counter-screen for TRPC4 activator project, cell-based, second counter screen, HEK293 TRPC4/5HT1a, Fluo-4 (AID 434977).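 As to activation: plate controls were assay buffer for no effect and maximal serotonin response for full effect.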 Particulars: Fluo-4 calcium flux, at 10 µM; active compounds read high.
Assay [13] can be described thus: serotonin-gated TRPC4 signal block – cell-based, second counter screen, HEK293 TRPC4/5HT1a, Fluo-4, counter-screen for TRPC4 inhibitor project, confirmation (AID 434978;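 active = primary screen active whose calcium signal fell more than 3 SD beyond the full-serotonin control mean in both duplicate plates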;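 also: serotonin given first at submaximal then at maximal dose after compound preincubation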). Particulars: Fluo-4 calcium flux, at 10 µM, serotonin added to trigger calcium flux; active compounds read high. (In general: A counterscreen serves to expose hits that act by an unwanted route or on another target.)

Assay [14] has as its system TRPC4 (mouse), co-expressed with 5HT1a in HEK293. The experiment in a line: enhancement of serotonin-evoked TRPC4 response – cell-based, second counter screen, HEK293 TRPC4/5HT1a, Fluo-4, counter-screen for TRPC4 potentiator project, confirmation (AID 434979;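 active = signal rise over 3 SD above mean of control wells given weak agonist, in both repeats and first screen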). To be noted: Fluo-4 calcium flux, at 10 µM, serotonin added at its EC20 dose; active compounds read high.
The nature of assay [15]: nonspecific calcium rise without TRPC4 – cell-based, HEK293 mu-opioid receptor line, counter-screen for TRPC4 activator project, confirmation (AID 449723;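 active = hit in primary screen, with calcium signal over 5 SD above buffer well mean in both duplicates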;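 also: counter screen cells carry the mu-opioid receptor alone and lack TRPC4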). To be noted: HEK293 mu-opioid cells, Fluo-4 calcium fluorescence, at 10 µM; active compounds read high.
The nature of assay [16]: nonspecific potentiation of DAMGO calcium response – cell-based, HEK293 mu-opioid receptor line, counter-screen for TRPC4 allosteric potentiator project, confirmation (AID 449724;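 active = calcium signal rise more than 3 SD above the low-dose agonist control mean, in both duplicate plates and the primary screen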;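 also: HEK293 cells carrying mu-opioid receptor only with no TRPC4 channel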). To be noted: HEK293 mu-opioid receptor cells, Fluo-4 calcium flux, at 10 µM, compound added before EC20 DAMGO stimulus; active compounds read high.

Molecules are shown by their SMILES. For part of these data: Results with a measured potency or affinity are listed apart. Activity calls are given as the source filed them.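 The calls were made as follows, unless noted: active = calcium signal rise above buffer-control mean plus 5 SD in both duplicates, and also a hit in the primary screen; inactive = the rest.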

Short transient receptor potential channel 4 (Mus musculus), sequence (Q9QUQ5 whole entry, looked up): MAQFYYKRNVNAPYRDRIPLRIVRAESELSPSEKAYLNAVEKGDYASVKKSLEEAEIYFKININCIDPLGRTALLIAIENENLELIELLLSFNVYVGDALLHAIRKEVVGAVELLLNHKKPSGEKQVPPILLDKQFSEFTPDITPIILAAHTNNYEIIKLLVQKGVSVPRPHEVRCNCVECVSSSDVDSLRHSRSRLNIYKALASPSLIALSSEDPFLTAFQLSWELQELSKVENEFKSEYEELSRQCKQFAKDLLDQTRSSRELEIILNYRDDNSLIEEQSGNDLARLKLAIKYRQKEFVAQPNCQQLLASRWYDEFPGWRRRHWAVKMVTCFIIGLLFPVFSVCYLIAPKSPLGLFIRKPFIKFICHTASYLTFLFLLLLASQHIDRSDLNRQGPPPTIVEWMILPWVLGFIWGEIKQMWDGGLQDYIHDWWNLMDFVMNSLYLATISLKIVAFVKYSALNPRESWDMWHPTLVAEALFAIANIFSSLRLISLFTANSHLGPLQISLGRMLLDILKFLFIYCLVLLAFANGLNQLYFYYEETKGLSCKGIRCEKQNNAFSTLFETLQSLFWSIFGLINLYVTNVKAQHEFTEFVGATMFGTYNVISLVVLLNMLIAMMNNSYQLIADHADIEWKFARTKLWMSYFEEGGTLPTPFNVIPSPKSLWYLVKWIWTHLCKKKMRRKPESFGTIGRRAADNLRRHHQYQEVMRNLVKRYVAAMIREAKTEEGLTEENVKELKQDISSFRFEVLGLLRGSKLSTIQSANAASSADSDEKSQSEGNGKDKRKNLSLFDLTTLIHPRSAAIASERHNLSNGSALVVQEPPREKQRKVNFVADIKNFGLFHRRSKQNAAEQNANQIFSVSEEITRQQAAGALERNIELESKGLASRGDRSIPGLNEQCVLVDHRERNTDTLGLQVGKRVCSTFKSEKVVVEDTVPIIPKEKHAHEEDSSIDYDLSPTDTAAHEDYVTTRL
Short transient receptor potential channel 6 (Mus musculus), sequence (Q61143 whole entry, looked up): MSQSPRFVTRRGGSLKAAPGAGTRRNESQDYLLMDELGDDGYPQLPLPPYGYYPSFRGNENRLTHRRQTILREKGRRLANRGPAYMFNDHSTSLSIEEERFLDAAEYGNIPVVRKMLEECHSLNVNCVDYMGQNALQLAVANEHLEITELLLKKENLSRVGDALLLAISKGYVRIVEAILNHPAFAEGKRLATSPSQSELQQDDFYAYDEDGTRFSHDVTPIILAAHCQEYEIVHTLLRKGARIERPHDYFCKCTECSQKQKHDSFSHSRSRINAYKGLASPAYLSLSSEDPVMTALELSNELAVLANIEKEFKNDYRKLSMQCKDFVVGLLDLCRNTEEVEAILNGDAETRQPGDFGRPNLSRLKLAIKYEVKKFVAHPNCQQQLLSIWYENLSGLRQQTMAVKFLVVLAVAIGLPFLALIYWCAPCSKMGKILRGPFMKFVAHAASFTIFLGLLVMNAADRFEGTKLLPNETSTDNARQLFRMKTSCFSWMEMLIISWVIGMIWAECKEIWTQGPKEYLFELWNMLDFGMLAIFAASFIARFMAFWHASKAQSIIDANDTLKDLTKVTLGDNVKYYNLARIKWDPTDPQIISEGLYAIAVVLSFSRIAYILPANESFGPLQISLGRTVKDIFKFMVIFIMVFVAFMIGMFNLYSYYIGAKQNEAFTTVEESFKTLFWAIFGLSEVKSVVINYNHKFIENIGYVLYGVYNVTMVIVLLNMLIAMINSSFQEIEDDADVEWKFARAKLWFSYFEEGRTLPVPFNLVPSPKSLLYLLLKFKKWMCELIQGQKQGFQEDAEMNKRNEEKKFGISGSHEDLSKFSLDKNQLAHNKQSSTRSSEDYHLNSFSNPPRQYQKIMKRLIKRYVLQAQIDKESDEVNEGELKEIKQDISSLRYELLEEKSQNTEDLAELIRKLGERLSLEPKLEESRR

As for `CN(C)CCCN(C(=O)c1ccc(Cl)s1)c1nc2cc3c(cc2s1)OCO3`, the activation in [1] was 63% (active). For the same compound, the outcome in [2], in [3], in assay [4], in assay [5], in [6] and in assay [7] was inactive. Also, the outcome in assay [8], in assay [9], in [10], in assay [11], in assay [12] and in assay [13] was inactive. Moreover, the outcome in assay [14], in [15] and in assay [16] was inactive.

As to `COc1cccc(C(=O)OC2CCCN(C)C2)c1` (stereo not given), the activation in assay [1] is 135% (active); in [2] it was 85% (active); in assay [10], 43% (active); in assay [12], 48.9% (active). Moreover, the result in assay [3], in [4], in assay [5], in [6], in assay [7] and in assay [8] was inactive. Besides, the outcome in [9], in [11], in assay [13], in [14], in [15] and in [16] was inactive.

As to `CCn1c(N2CCN(S(=O)(=O)CC)CC2)nc2ccccc21`, the activation in [1] was 96% (active); in [12], 19.2% (active). In addition, the outcome in [2], in [3], in assay [4], in assay [5], in [6] and in assay [7] was inactive. In addition, the outcome in assay [8], in assay [9], in assay [10], in [11], in assay [13] and in [14] was inactive. In addition, the result in assay [15] and in assay [16] was inactive.

Regarding `CCn1c(CN2CCN(Cc3ccc(C)cc3)C(CCO)C2)nc2ccccc21` (stereo not given), the activation in [1] was 129% (active); in [2], 73% (active); in assay [10], 61.5% (active); in assay [12] it was 32.4% (active). The result in assay [3], in assay [4], in [5], in assay [6], in assay [7] and in [8] was inactive. Further, the compound was called inactive in [9], in assay [11], in assay [13], in assay [14], in assay [15] and in assay [16].

As for `Cc1ccc(-n2cc(CNC(C)c3cnn(C)c3C)c(-c3ccc(F)cc3)n2)cc1` (stereo not given), the activation in assay [1] is 195% (active); in [2], 86% (active); in [10], 30.5% (active). Also, the result in assay [3], in assay [4], in assay [5], in assay [6], in assay [7] and in [8] was inactive. Further, the call in assay [9], in assay [11], in [12], in assay [13], in assay [14] and in assay [15] was inactive. Also, in assay [16], the outcome was inactive.

For `CC1CC(C)CN(CCCNC(=O)Cn2cccc2C(=O)c2ccccc2)C1` (stereo not given), the activation is 162% (active) in [1], 98% (active) in [2], 50.5% (active) in assay [10] and 62.1% (active) in assay [12]. Moreover, the result in [3], in assay [4], in [5], in assay [6], in assay [7] and in assay [8] was inactive. Also, the compound was called inactive in assay [9], in [11], in [13], in [14], in assay [15] and in [16].

As to `CCN1CCN(c2c(Cl)cccc2NC(=O)c2ccc([N+](=O)[O-])cc2)CC1`, the activation in assay [1] was 80% (active); in assay [12] it was 7.83% (active). Further, the result in assay [2], in assay [3], in [4], in [5], in assay [6] and in assay [7] was inactive. The outcome in assay [8], in assay [9], in [10], in assay [11], in assay [13] and in [14] was inactive. The outcome in [15] and in assay [16] was inactive.

Consider `Cc1sc2ncnc(NCC(c3ccccc3)N(C)C)c2c1C` (stereo not given), for which the results for the activation in assay [1], in assay [2] and in assay [12] were 245% (active), 120% (active) and 49% (active), respectively. In addition, the result in [3], in assay [4], in [5], in [6], in assay [7] and in [8] was inactive. Moreover, the result in assay [9], in assay [10], in assay [11], in [13], in assay [14] and in [15] was inactive. Besides, the result in [16] was inactive.

Turning to `CCc1cccc(C)c1NC(=S)NCC(c1cccnc1)N(C)C` (stereo not given), the activation in assay [1] was 80% (active); in [2], 82% (active). Further, the outcome in assay [3], in [4], in assay [5], in assay [6], in assay [7] and in [8] was inactive. The outcome in assay [9], in [10], in [11], in assay [12], in [13] and in assay [14] was inactive. Moreover, the outcome in [15] and in assay [16] was inactive.

On to `O=C(NCC(c1cccs1)N1CCOCC1)c1ccc(Cl)c([N+](=O)[O-])c1` (stereo not given), for which the figures for the activation in assay [1] and in [12] were 135% (active) and 21.6% (active), respectively. The result in assay [2], in [3], in assay [4], in assay [5], in [6] and in assay [7] was inactive. The outcome in [8], in assay [9], in assay [10], in assay [11], in [13] and in assay [14] was inactive. In addition, the outcome in assay [15] and in assay [16] was inactive.

As to `S=C(NCCc1ccccn1)NC1CCCCC1`, the figures for the activation in [1], in assay [10] and in [12] were 97% (active), 24.5% (active) and 28.1% (active), respectively. In addition, the result in assay [2], in assay [3], in assay [4], in assay [5], in assay [6] and in assay [7] was inactive. In addition, the result in [8], in assay [9], in assay [11], in assay [13], in [14] and in assay [15] was inactive. In addition, in [16], the outcome was inactive.

Consider `O=C(NC(=S)NNC(=O)c1ccccc1[N+](=O)[O-])c1ccc(Br)cc1`, for which the activation in assay [1] is 141% (active); in assay [10], 29% (active); in assay [15], 15.6% (active). The outcome in [2], in [3], in assay [4], in [5], in assay [6] and in assay [7] was inactive. In addition, the outcome in assay [8], in [9], in assay [11], in assay [12], in assay [13] and in [14] was inactive. Besides, the outcome in assay [16] was inactive.

As for `O=C(CCCCn1c(=O)[nH]c2ccccc2c1=O)NC1CCN(Cc2ccccc2)CC1`, the outcome in [1], in [2], in assay [3], in [4], in assay [5] and in assay [6] was inactive. Moreover, the result in assay [7], in assay [8], in [9], in assay [11], in assay [12] and in assay [13] was inactive. In addition, the result in [14], in [15] and in [16] was inactive. In assay [10], the activation was 35% (active).

Regarding `CN(C)C(CNc1ccc(C(F)(F)F)cn1)c1ccccc1` (stereo not given), the activation in assay [1] was 135% (active); in [10], 32% (active); in [12] it was 5.53% (active). In addition, the result in [2], in assay [3], in assay [4], in assay [5], in assay [6] and in assay [7] was inactive. The result in assay [8], in assay [9], in assay [11], in assay [13], in assay [14] and in [15] was inactive. Besides, the outcome in assay [16] was inactive.

Consider `O=C1S/C(=C\c2ccc(N3CCOCC3)o2)C(=O)N1Cc1c(F)cccc1Cl`, for which the outcome in assay [1], in assay [2], in [3], in assay [4], in assay [5] and in [6] was inactive. The outcome in [7], in [8], in assay [9], in assay [12], in assay [13] and in assay [14] was inactive. In addition, the outcome in assay [15] and in [16] was inactive. Moreover, the activation in [10] was 280% (active). The potentiation, percent of control in assay [11] is 191% (active).
